Measurements from PubChem BioAssay (EPA / NIEHS).
Inconclusive results are not listed. The source made the active and inactive calls. The calls were made as follows, unless noted: active = hit-call score of the fitted dose curve at least 0.9, where 1 is the maximum; inactive = score below 0.9.

Key:
[1] = target: human Retinoid X Receptor beta (RXRb), RXRB (gene 6257) (UniProt P28702); test: ATG_RXRb_TRANS: Attagene TRANS-FACTORIAL HepG2 Assay for human Retinoid X Receptor beta (RXRb) (AID 2283013; active = hit-call score of the fitted dose curve at least 0.9, where 1 is the maximum)
How it was run: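 Read-out: reporter mRNA induction via RT-PCR plus capillary electrophoresis fluorescence, analysed as signal increase relative to DMSO. Cells were human HepG2, transiently transfected with GAL4-UAS reporter constructs and chimeric receptor-Gal4 fusions, dosed for 24 h.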

[2] = read-out: E-selectin (Homo sapiens) (UniProt P16581); test: BSK_3C_Eselectin: BioMAP Diversity Plus: 3C Assay for Eselectin Biomarker Activity (AID 2283015); settings: primary human endothelial cells (HUVEC); actives raise or lower the signal
How it was run: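 Human vascular endothelium from umbilical vein is exposed to test chemicals for 24 h. E-selectin levels are read by ELISA and compared with DMSO controls.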

[3] = read-out: Interleukin-1 alpha (IL1a), IL1A (gene 3552); test: BSK_BE3C_IL1a: BioMAP Diversity Plus: BE3C Assay for Interleukin-1 alpha (IL1a) Biomarker Activity (AID 2283016); settings: primary human bronchial epithelial cells; actives raise or lower the signal
How it was run: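 ELISA read-out of IL-1a from human lung bronchial epithelial primary cells, 24 h post-dose. Gain or loss of signal fitted relative to DMSO negative control.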

[4] = read-out: Monocyte Chemoattractant Protein-1 (MCP1), CCL2 (gene 6347); test: BSK_3C_MCP1: BioMAP Diversity Plus: 3C Assay for Monocyte Chemoattractant Protein-1 (MCP1) Biomarker Activity (AID 2283017); settings: primary human endothelial cells (HUVEC); actives raise or lower the signal
How it was run: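 Endothelial cells from human umbilical vein are dosed with chemical, cultured 24 h, then assayed for MCP-1 by ELISA; both increases and decreases are modelled against DMSO controls.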

[5] = read-out: Monocyte Chemoattractant Protein-1 (MCP1), CCL2 (gene 6347); test: BSK_4H_MCP1: BioMAP Diversity Plus: 4H Assay for Monocyte Chemoattractant Protein-1 (MCP1) Biomarker Activity (AID 2283018); settings: primary human endothelial cells (HUVEC); actives raise or lower the signal
How it was run: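 HUVEC primary cells, 24 h post-dose, MCP-1 by ELISA. Gain or loss of signal fitted bidirectionally vs DMSO baseline. Cytotoxicity: SRB stain (0.1% after 10% TCA fixation), read 560 nm, parallel cultures.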

[6] = read-out: Human Leukocyte Antigen - DR isotype (HLADR), HLA-DRA (gene 3122); test: BSK_3C_HLADR: BioMAP Diversity Plus: 3C Assay for Human Leukocyte Antigen - DR isotype (HLADR) Biomarker Activity (AID 2283019); settings: primary human endothelial cells (HUVEC); actives raise or lower the signal
How it was run: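 Endothelial cells from human umbilical vein are treated with test chemical; after 24 h, HLA-DR levels are measured by ELISA. Data are fitted in both directions using DMSO as the baseline.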

[7] = read-out: Interleukin-8 (IL8), CXCL8 (gene 3576); test: BSK_3C_IL8: BioMAP Diversity Plus: 3C Assay for Interleukin-8 (IL8) Biomarker Activity (AID 2283020); settings: primary human endothelial cells (HUVEC); actives raise or lower the signal
How it was run: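 HUVEC, 3C stimulation; 24 h compound exposure; IL-8 read by ELISA; gain or loss of signal fitted relative to DMSO control.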

[8] = read-out: Monokine induced gamma interferon (MIG), CXCL9 (gene 4283); test: BSK_3C_MIG: BioMAP Diversity Plus: 3C Assay for Monokine induced gamma interferon (MIG) Biomarker Activity (AID 2283021); settings: primary human endothelial cells (HUVEC); actives raise or lower the signal;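 as to AC50: MIG protein level measured by immunoassay in the treated endothelial cultures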
How it was run: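 HUVEC, 3C system; 24 h chemical exposure; MIG by ELISA; bidirectional fit vs DMSO baseline.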

[9] = target: human Vitamin D Receptor (VDR), VDR (gene 7421) (UniProt P11473); test: ATG_VDR_TRANS: Attagene TRANS-FACTORIAL HepG2 Assay for human Vitamin D Receptor (VDR) (AID 2283022; active = hit-call score of the fitted dose curve at least 0.9, where 1 is the maximum)
How it was run: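 Fluorescence of labelled reporter cDNA fragments, resolved by capillary electrophoresis, gives mRNA induction after 24 h treatment of HepG2 cells carrying transfected Gal4-fusion reporter units. Activity is fitted in the positive direction with DMSO as baseline.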

[10] = BSK_3C_SRB: Viability Assessment in the BioMAP Diversity Plus: 3C Assay (AID 2283023); settings: primary human endothelial cells (HUVEC);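 also: cells read 24 h after compound dosing; fitted both ways against DMSO so a hit may be signal rise or drop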
How it was run: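 Cells were dosed with chemical, cultured 24 h, fixed with 10% TCA, stained with 0.1% SRB and read at 560 nm. Human umbilical vein endothelium was used; DMSO served as negative control and baseline.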

[11] = read-out: Matrix Metallopeptidase 1 (MMP1), MMP1 (gene 4312); test: BSK_BE3C_MMP1: BioMAP Diversity Plus: BE3C Assay for Matrix Metallopeptidase 1 (MMP1) Biomarker Activity (AID 2283024); settings: primary human bronchial epithelial cells; actives raise or lower the signal
How it was run: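 ELISA read-out of MMP1 in human lung bronchial epithelial primary cultures, 24 h post-dose; bidirectional curve fit vs DMSO baseline, gain or loss of signal scored.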

[12] = BSK_3C_Vis: BioMAP Diversity Plus: 3C Assay for Morphology Visualization (AID 2283025); settings: primary human endothelial cells (HUVEC);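 also: fitted both ways so gain or loss versus DMSO counts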;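 as to AC50: light microscopy image of cell morphology used as background control; cells imaged 24 h after dosing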
How it was run: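 HUVEC, 3C system; light microscopy of morphology at 24 h post-dose. Bidirectional fit vs DMSO baseline. Secondary readout, background-control function.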

[13] = read-out: Pselectin, SELP (gene 6403); test: BSK_4H_Pselectin: BioMAP Diversity Plus: 4H Assay for Pselectin Biomarker Activity (AID 2283026); settings: primary human endothelial cells (HUVEC); actives raise or lower the signal
How it was run: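 HUVEC, 24 h chemical exposure; P-selectin read by ELISA. Bidirectional curve fit vs DMSO baseline; gain or loss of signal scored.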

[14] = BSK_4H_SRB: Viability Assessment in the BioMAP Diversity Plus: 4H Assay (AID 2283027); settings: primary human endothelial cells (HUVEC);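 also: cells exposed to compound for 24 h before staining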;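 as to AC50: curves fitted both ways versus DMSO so AC50 may be loss or gain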
How it was run: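 Cytotoxicity readout: sulforhodamine B (0.1%) staining of total protein after 10% TCA fixation, measured at 560 nm in human umbilical vein endothelium at 24 h. DMSO set the baseline; fitting was bidirectional.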

[15] = BSK_BE3C_SRB: Viability Assessment in the BioMAP Diversity Plus: BE3C Assay (AID 2283028); settings: primary human bronchial epithelial cells;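 as to AC50: fitted both ways so AC50 may mark signal gain or loss versus DMSO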
How it was run: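 Overt cytotoxicity was assessed as total protein in confluent human primary bronchial epithelial cultures 24 h after chemical addition, using 0.1% sulforhodamine B staining read at 560 nm.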

[16] = read-out: Urokinase-type plasminogen activator receptor (uPAR), PLAUR (gene 5329); test: BSK_4H_uPAR: BioMAP Diversity Plus: 4H Assay for Urokinase-type plasminogen activator receptor (uPAR) Biomarker Activity (AID 2283030); settings: primary human endothelial cells (HUVEC); actives raise or lower the signal
How it was run: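 Chemicals are dosed onto human vascular endothelial primary cells (umbilical vein). After 24 h, uPAR is read by ELISA. Gain or loss of signal is fitted relative to DMSO.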

[17] = read-out: Vascular endothelial growth factor receptor 2 (Homo sapiens) (UniProt P35968); test: BSK_4H_VEGFRII: BioMAP Diversity Plus: 4H Assay for Vascular endothelial growth factor receptor 2 (VEGFR2) Biomarker Activity (AID 2283031); settings: primary human endothelial cells (HUVEC); actives raise or lower the signal;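 as to AC50: cell-surface VEGFR2 protein level quantified by ELISA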
How it was run: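 VEGFRII levels on human vascular endothelial primary cells were determined by ELISA at 24 hours post-dosing, with gain- or loss-of-signal fitted against DMSO controls.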

[18] = target: human Thyroid Receptor alpha (THRa1), THRA (gene 7067) (UniProt P10827); test: ATG_THRa1_TRANS: Attagene TRANS-FACTORIAL HepG2 Assay for human Thyroid Receptor alpha (THRa1) (AID 2283014; active = hit-call score of the fitted dose curve at least 0.9, where 1 is the maximum)
How it was run: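 First, HepG2 cells receive multiple GAL4-UAS reporter units and the chimeric receptor. They are then dosed for 24 h, after which RNA is reverse-transcribed, amplified, labelled, HpaI-cut and sized by capillary electrophoresis; gain relative to DMSO is scored.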

[19] = read-out: Thrombomodulin, THBD (gene 7056); test: BSK_3C_Thrombomodulin: BioMAP Diversity Plus: 3C Assay for Thrombomodulin Biomarker Activity (AID 2283029); settings: primary human endothelial cells (HUVEC); actives raise or lower the signal
How it was run: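 HUVEC, 3C conditions; compound 24 h; thrombomodulin by ELISA; bidirectional curve fit vs DMSO baseline; parallel SRB total-protein staining for cytotoxicity.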

Measured: AC50

human Thyroid Receptor alpha (THRa1), THRA (gene 7067), sequence (P10827 whole entry, looked up, the tested form may be a part): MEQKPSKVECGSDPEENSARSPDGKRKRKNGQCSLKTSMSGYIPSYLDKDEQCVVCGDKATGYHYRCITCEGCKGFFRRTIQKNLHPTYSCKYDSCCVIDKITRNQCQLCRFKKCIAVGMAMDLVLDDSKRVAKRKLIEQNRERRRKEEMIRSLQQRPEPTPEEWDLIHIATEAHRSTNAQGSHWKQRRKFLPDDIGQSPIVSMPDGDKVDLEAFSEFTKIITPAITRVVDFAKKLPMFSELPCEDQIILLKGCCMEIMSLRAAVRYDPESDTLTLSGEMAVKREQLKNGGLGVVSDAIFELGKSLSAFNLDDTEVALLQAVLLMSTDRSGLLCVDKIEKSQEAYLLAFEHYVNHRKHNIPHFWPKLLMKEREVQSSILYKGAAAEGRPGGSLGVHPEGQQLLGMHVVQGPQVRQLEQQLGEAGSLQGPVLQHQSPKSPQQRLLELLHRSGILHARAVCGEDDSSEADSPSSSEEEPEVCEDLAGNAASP
E-selectin (Homo sapiens), sequence (P16581 whole entry, looked up): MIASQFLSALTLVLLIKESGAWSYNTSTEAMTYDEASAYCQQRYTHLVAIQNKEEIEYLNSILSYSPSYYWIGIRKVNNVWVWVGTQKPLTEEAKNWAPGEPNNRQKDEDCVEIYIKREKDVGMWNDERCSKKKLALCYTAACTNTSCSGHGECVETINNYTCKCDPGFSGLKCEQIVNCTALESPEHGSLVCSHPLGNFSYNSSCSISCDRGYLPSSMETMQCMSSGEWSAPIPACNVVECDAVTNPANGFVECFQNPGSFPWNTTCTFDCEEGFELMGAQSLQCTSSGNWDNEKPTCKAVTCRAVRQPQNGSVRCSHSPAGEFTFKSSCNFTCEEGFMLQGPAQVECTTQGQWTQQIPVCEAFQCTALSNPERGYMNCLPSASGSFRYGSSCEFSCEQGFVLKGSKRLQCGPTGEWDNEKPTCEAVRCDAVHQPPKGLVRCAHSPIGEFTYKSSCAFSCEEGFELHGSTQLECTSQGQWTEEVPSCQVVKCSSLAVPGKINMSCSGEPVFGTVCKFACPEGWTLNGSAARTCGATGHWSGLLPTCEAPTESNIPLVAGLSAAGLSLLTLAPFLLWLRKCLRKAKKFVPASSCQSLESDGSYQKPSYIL
human Vitamin D Receptor (VDR), VDR (gene 7421), sequence (P11473 whole entry, looked up, the tested form may be a part): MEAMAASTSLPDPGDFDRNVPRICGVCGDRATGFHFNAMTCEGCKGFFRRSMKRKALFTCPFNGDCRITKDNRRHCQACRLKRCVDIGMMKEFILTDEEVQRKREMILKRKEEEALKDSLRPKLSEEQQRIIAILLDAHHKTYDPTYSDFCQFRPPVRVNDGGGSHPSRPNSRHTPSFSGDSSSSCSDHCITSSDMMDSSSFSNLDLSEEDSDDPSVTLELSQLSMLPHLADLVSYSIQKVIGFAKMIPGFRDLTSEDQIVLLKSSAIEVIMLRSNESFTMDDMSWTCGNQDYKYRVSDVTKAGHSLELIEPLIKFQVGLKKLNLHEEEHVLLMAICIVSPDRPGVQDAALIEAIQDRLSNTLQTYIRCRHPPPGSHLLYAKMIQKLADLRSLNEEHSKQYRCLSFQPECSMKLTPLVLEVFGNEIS
human Retinoid X Receptor beta (RXRb), RXRB (gene 6257), sequence (P28702 whole entry, looked up, the tested form may be a part): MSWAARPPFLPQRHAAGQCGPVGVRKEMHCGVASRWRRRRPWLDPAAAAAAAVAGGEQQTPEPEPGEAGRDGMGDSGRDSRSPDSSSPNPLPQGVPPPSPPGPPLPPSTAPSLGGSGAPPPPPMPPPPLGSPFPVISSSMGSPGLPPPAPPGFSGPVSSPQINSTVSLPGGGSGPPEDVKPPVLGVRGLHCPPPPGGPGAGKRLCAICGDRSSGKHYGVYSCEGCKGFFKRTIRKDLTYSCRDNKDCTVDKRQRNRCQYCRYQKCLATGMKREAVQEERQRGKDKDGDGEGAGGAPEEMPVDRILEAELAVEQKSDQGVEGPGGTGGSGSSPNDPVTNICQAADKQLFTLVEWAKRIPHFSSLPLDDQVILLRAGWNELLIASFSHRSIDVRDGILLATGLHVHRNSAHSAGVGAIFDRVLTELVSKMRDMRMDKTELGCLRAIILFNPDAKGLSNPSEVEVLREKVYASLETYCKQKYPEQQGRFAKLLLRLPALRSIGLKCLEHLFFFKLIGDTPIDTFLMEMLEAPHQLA

Cc1cc(=O)[nH]c(=S)[nH]1
not listed: [18] | [19]
inactive: all other assays above

Cc1ccccc1Cl
not listed: [1] | [9] | [19]
inactive: all other assays above

O=C(OCCCCCOC(=O)c1ccccc1)c1ccccc1
not listed: [1] | [9] | [19]
inactive: all other assays above

CNC(=O)[C@H]1O[C@@H](n2cnc3c(NCc4cc(Cl)ccc4OCc4cc(C)no4)ncnc32)[C@H](O)[C@@H]1N
not listed: [1] | [18]
inactive: all other assays above

COCCOCCOC
not listed: [1] | [9] | [19]
inactive: all other assays above

CN[C@H]1CC[C@@H](c2ccc(Cl)c(Cl)c2)c2ccc(S(N)(=O)=O)cc21
active: [2] 30.6 µM | [3] 30.3 µM | [4] 27.5 µM | [5] 20 µM | [6] 14.7 µM | [7] 23.9 µM | [8] 37.8 µM | [10] 16 µM | [11] 31.8 µM | [12] 14.4 µM | [13] 9.02 µM | [14] 18.2 µM | [15] 34 µM | [16] 20 µM | [17] 20 µM

CCCCCCCCCCCCCCCCCC(=O)O
active: [10] 20 µM | [12] 39 µM
not listed: [1] | [9] | [16] | [18]
inactive: all other assays above

Cc1ccc(C)c(O)c1C
not listed: [1] | [19]
inactive: all other assays above

Cc1ccc2ncccc2c1
not listed: [1] | [9] | [18] | [19]
inactive: all other assays above

c1cc(-c2ccncc2)ccn1
active: [12] 39 µM
not listed: [1] | [18]
inactive: all other assays above

C[C@]12C=CC(=O)C=C1CC[C@@H]1[C@@H]2C(=O)C[C@@]2(C)[C@H]1CC[C@]2(O)C(=O)CO
not listed: [1]
inactive: all other assays above

CCCCCCCCCCO
not listed: [1] | [18] | [19]
inactive: all other assays above

C[Si]1(C)O[Si](C)(C)O[Si](C)(C)O[Si](C)(C)O1
active: [1] 46.9 µM
not listed: [9] | [18]
inactive: all other assays above

COc1ccc(C)cc1N
not listed: [1]
inactive: all other assays above
